A selection: hits, their analogues and other compounds. The true share with any hit is near 21%.
TDP1 cell CPT: growth inhibition of DT40 Tdp1-/-;hTDP1 cells with camptothecin (screen for TDP1 inhibitors); chicken DT40 Tdp1-/-;hTDP1 cells + 20 nM CPT, ATP luminescence, 48 h; Potency, µM (top dose mostly 46.2 µM), for inactives: top-dose activity change, negative = growth inhibition, actives largely listed as inhibitors; actives 12% (n = 420,000); AID 686979; further: potency means the concentration at half of the fitted maximal effect; on the % scale 0 is the no-effect control and ±100 the full control effect; nearly all actives have a fitted effect of over 55% in size
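Chicken DT40 Tdp1-/- cells stably complemented with human TDP1 were seeded at 400 cells/well in medium containing 20 nM camptothecin, exposed to pin-transferred compounds, and grown at 37 °C for at least 48 hr. Viability was read as ATP luminescence.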
IL1B secr inh: inflammasome signaling inhibition, IL-1 beta readout; THP-1 LPS/ATP IL-1B secretion, AlphaLISA, 16 h; active compounds read low; activity change, % at 57.5 µM; actives 4.7% (n = 360,000); AID 743279; in the data active means activity change below about -50%; inconclusive means mostly about -30% to -49%; further: on the % scale 0 is the no-effect control and ±100 the full control effect
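Secreted IL-1B measured by AlphaLISA bead assay after 16 h compound exposure of THP-1 cells; compounds (final up to 57.5 uM) added 1 h before LPS (250 ng/mL) and ATP (1.25 mM) stimulation; lower signal means less secretion.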
D3 antag: antagonists of human D3 dopamine receptor; actives 2.5% (n = 360,000); AID 652054; max response, negative = inhibition, %; P35462; D3R cells, DiscoveRx beta-arrestin luminescence, antagonist mode; active compounds read low; in the data active means max response below about -50%; inconclusive means no clear call, values can overlap the other calls; further: on the % scale 0 is the no-effect control and ±100 the full control effect
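Cells expressing the human receptor were seeded at 1500 cells/well, incubated overnight at 37 degrees C in 5% CO2, then exposed to library compounds with dopamine controls for 90 minutes at 37 degrees C before luminescent detection.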
DT40 TDP1 no CPT: qHTS for Inhibitors of human tyrosyl-DNA phosphodiesterase 1 (TDP1): qHTS in cells in absence of CPT; DT40 Tdp1-/- hTDP1 cells, no CPT, ATP luminescence, 48 h; Potency, µM (doses to about 46.2 µM), without a hit: at the highest dose activity change, negative = growth inhibition, usual class: inhibitors; actives 15% (n = 420,000); further: potency means the concentration at half of the fitted maximal effect; on the % scale 0 is the no-effect control and ±100 the full control effect; nearly all actives have a fitted effect of over 55% in size
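Chicken DT40 Tdp1-/- cells stably complemented with human TDP1 were seeded at 400 cells/well with DMSO in place of 20 nM camptothecin. After compound pinning, cells grew at least 48 hr at 37 °C; viability read by CellTiter-Glo luminescence.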
DRD3 agonist: activates the human D3 dopamine receptor | actives 0.58% (n = 410,000) | P35462 | max activation, % | D3R DiscoveRx beta-arrestin cells, luminescence, 90 min | AID 652048; in the data active means max activation above about 30%; further: 0% is about no effect
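Cells at 1500/well, incubated overnight, then treated with pinned compounds (dopamine as control) for 90 min at 37 degrees C. DiscoveRx reagent added for 30 - 60 minutes at room temperature; luminescence read.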
ClpP mod: qHTS Assay for Activators of ClpP; actives 1.9% (n = 340,000); Potency, µM (doses to about 57.5 µM), for inactives: at the highest dose activity change, negative = active; purified B. subtilis ClpP, FRET peptide cleavage, 20 min; ATP-dependent Clp protease proteolytic subunit (Bacillus subtilis (strain 168)), P80244; AID 651965, 2013; active means well fitted falling curve with a large enough effect; inconclusive means small, poorly fitted or top-dose-only effect; inactive means no such curve, though single readings can be large or run the other way; further: potency means the concentration at half of the fitted maximal effect; the source files actives as falling curves though it sought activators and does not explain the sign; nearly all actives have a fitted effect of over 65% in size
Target sequence (P80244 whole entry, looked up): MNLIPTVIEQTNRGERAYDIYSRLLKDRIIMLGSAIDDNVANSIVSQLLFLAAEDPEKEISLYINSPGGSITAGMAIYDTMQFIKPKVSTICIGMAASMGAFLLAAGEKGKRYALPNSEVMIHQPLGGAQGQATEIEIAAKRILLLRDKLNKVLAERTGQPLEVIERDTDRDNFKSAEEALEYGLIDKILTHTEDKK
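Purified B. subtilis ClpP, 10 microg/mL final in Tris/HCl pH8 with KCl, BSA, glycerol and Tween-20, cleaved an Abz/nitrotyrosine-quenched decapeptide. Fluorescence (ex 320, em 430) was read at 0 and 20 min at room temperature. Delta was normalized to 5.8 microM ADEP and DMSO/no-enzyme controls.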
An asterisk follows results filed as active; i = inactive; ? = inconclusive; . = not tested or not shown; [ ] = dose if it differs, or a comment. Unless noted, the call rests on the fitted dose curve; in most records, active means well fitted inhibition curve with a large enough effect; inconclusive means small, poorly fitted or top-dose-only effect; inactive means flat fitted curve, though single readings scatter.

SMILES | TDP1 cell CPT | IL1B secr inh | D3 antag | DT40 TDP1 no CPT | DRD3 agonist | ClpP mod
O=C(Nc1ccccc1)N1CC2(CCN(C(=O)c3ccco3)CC2)C1 | 3% | . | . | -4% | . | .
CCCn1c(C)cc(=O)c2cc(NC(=O)c3ccccn3)ccc21 | ? | -23 | ? | 15µM* | 5 | -1%
COc1ccc(N2CCN(C(=O)C3CCN(S(=O)(=O)c4cccc5nonc45)CC3)CC2)cc1 | ? | . | . | 16µM* | 8 | -3%
COc1ccc(CNC(=O)c2cc3c(=O)n(C)c4ccccc4c3n2C)cc1 | 20% | . | . | -1% | 5 | -10%
COc1ncnc2c1ncn2CCCNCc1ccc2c(c1)OCO2 | -14% | 2 | 8 | -1% | 4 | 0%
O=c1c(-c2ccccc2)n[nH]c2ccccc12 | -6% | 2 | -15 | ? | 1 | -15%
CC/C(O)=C1\C(=O)CC(c2ccccc2)CC1=NCCc1c(C)[nH]c2ccc(C)cc12 (stereo not drawn) | ? | 11 | -11 | 23µM* | -5 | -6%
CC(=O)Nc1ccc(NC(=O)c2cc(-c3cc(C)c(C)cc3O)n[nH]2)cc1 | -9% | -1 | 13 | -17% | 11 | -2%
C/C=C(\CS(=O)(=O)c1ccccc1)S(=O)(=O)c1ccccc1 | ? | ? | -17 | 29µM* | -5 | 1%
COC(=O)c1c(NC(=O)COc2ccccc2Cl)sc2c1CCC(C(C)(C)C)C2 (stereo not drawn) | -15% | . | . | -27% | -14 | 2%
CC(=O)Nc1ccc(/C=C/c2nc(-c3ccccc3O)n[nH]2)cc1 | ? | 2 | 11 | 29µM* | -2 | -25%
Cc1cccc(Nc2ncnc(N)c2[N+](=O)[O-])n1 | 9.2µM* | -14 | 5 | 16µM* | -2 | .
C=CCC1CCCC(=O)N2CCCC12 (stereo not drawn) | -15% | 21 | 17 | -8% | -27 | 0%
Cc1cc(N2CCN(c3ccccc3Cl)CC2)n2cc(-c3ccccc3)nc2n1 | ? | -60* | -20 | ? | 2 | 14µM*
O=C(Nc1ccc(S(=O)(=O)N2CCOCC2)cc1)C1CC(=O)N(c2ccc(F)cc2)C1 (stereo not drawn) | -15% | -9 | 24 | -11% | 20 | .
CCCNc1nc2ccccc2c(=O)[nH]1 | 12µM* | -69* | -1 | 21µM* | 12 | .
O=C(Cn1cc2ccccc2n1)N1CCOc2ccc(C(O)C3CCCCC3)cc2C1 (stereo not drawn) | -3%[9.04 µM] | . | . | ? | . | .
Cc1ccc(S(=O)(=O)c2cc3c(=O)n4ccccc4nc3n(C3CCCCC3)c2=N)cc1 | ? | i | -9 | 21µM* | -6 | -7%
CN(CC1CCN(CCc2cccc(C(F)(F)F)c2)CC1)C(=O)c1ccccc1 | ? | 0 | ? | -30% | -28 | -1%
C/C(=N\NC(=O)COc1ccccc1-c1ccccc1)c1ccccn1 | 2.6µM* | -7 | -58* | 2.6µM* | -22 | .
O=C(NCCCN1CCCCCC1)[C@@H](c1ccccc1)C1CCCCC1 | 11µM* | . | . | 11µM* | . | .
COc1ccc(Cl)cc1-c1nc(-c2ccc(NC(=O)c3cccs3)cc2)no1 | ? | -22 | 37 | 21µM* | 24 | 12%
Cc1ccc2oc(=O)c(/C=C(\O)CC(C)C)nc2c1 | 23µM* | 18 | -10 | -87% | -5 | -9%
Cn1cc(/C=C2\SC(=S)N(N3CCOCC3)C2=O)c2ccccc21 | 13% | 7 | 56 | 1% | -7 | .
CCN(c1cc(C)cc(C)c1)S(=O)(=O)c1nnc(NC(=O)C2CCCCC2)s1 | 21µM* | . | . | 12µM* | -9 | 1%
CCOC(=O)C(=CNc1ccc(N2CCOCC2)cc1)C(=O)OCC | ? | -1 | 78 | 16µM* | 5 | 0%
N#Cc1cccc(NC(=O)N2CC[C@@]3(CCCN(C(=O)c4ccco4)C3)C2)c1 | 4% | . | . | -9% | . | .
